Molecules are shown by their SMILES. About 83,000 compounds went through this panel and 20% of them were active in at least one assay; those are over-represented in the sample as a whole.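 Assay: single dose, 48 h. Readout: percent growth (0 = no net growth; negative = cell death). Active: <10.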 Values without a mark were called inactive. Activity calls are given as the source filed them.

The first assay deals with OVCAR-3 ovarian. The experiment in a line: NCI-60 one-dose screen, 48 h (100 = growth as untreated, 0 = no growth, -100 = all killed). As to conditions: 10 µM unless noted.
As for `Cn1cc(C2=C(c3cn(C4CCN(Cc5ccccn5)CC4)c4ccccc34)C(=O)NC2=O)c2ccccc21`, the growth was 90.3%.
On the same count and under the same terms, then `O=C1OCCC1Br` (stereo not given), with 112%.
For `CC(CO)NC1CCCCC1` (stereo not given), the growth was 115%.
Still for that read-out and setting: in the case of `ClCCN(CCCl)Cc1ccc(Nc2ccnc3cc(Cl)ccc23)cc1` it was 39.7%; in that of `O=C(N/N=C\c1ccc(N(CCCl)CCCl)cc1)c1cccc([N+](=O)[O-])c1`, 83.2%; in that of `O=[N+]([O-])c1c(Br)sc(Br)c1[N+](=O)[O-]`, -62.4% (active).
Consider `CC12CC(=O)C3(SC#N)C(CCC4=CC(=O)CCC43C)C1CCC2=O` (stereo not given), for which the growth was 42.1%.
Still for that read-out and setting: then `NC1CC2CCCCC2CC1(O)c1ccccc1` (stereo not given), with 109%.
As to `N/C(=N/N=C/c1ccncc1)N[N+](=O)[O-]`, the growth is 113%.
With `O=C1CCC2(O)[C@@H]3Cc4ccc(O)c5c4[C@]2(CCN3Cc2ccoc2)C1O5` (stereo not given in full), the growth is 107%.
As for `CCOP(=O)(Nc1ccc2c(c1)/C(=N/NC(N)=S)c1ccccc1-2)OCC`, the growth is 105%.
For the compound `O=C(N/N=C\c1ccc(N(CCCl)CCCl)cc1Cl)c1cccnc1`, the growth is 57.6%.
In the case of `COC(=O)CCc1c[nH]c2ccc(N(CCCl)CCCl)cc12`, the growth was 80.3%.
Still for that read-out and setting: then `C/C(CC(C)(C)N1CC1)=N\NC(=O)Nc1cccc2ccccc12`, with 48.3%.
On the same count and under the same terms, then `O=C(O)CNC(=O)C(Cl)(Cl)Cl`, with 108%; and `N#CCCNc1ccccc1`, with 106%.
Same read-out and setting: then `CCCCCC1(CCBr)C(=O)NC(=O)NC1=O`, with 104%; and `NC(CCl)CCl`, with 100%; and `CCC1CN1CCCCN1CC1CC` (stereo not given), with 107%.
For `O=[N+]([O-])CC(O)C(Cl)(Cl)Cl` (stereo not given), the growth was 116%.
Still for that read-out and setting: then `O=[N+]([O-])c1ccc(OP(=O)(CCl)N(CCCl)CCCl)cc1` (stereo not given), with 118%.
Same read-out and setting: in the case of `CCOc1ccc(/C=C/[N+](=O)[O-])cc1` it was 86.3%.

For the next assay, the system named is HS 578T breast. The description is as above. As to conditions: 10 µM unless noted.
Take `CC(CO)NC1CCCCC1` (stereo not given): the growth was 115%.
On the same count and under the same terms, in the case of `CC[C@H](C)[C@H](NC(=O)C12CC(NC(C)=O)(C1)C2)C(=O)N(C)[C@H](C[C@@H](OC(C)=O)c1nc(C(=O)N[C@@H](Cc2ccccc2)C[C@H](C)C(=O)OC)cs1)C(C)C` it was 15.8%; in that of `CC[C@H](C)[C@H](NC(=O)NC(C)(C)C)C(=O)N(C)[C@H](C[C@@H](OC(C)=O)c1nc(C(=O)N[C@@H](Cc2ccccc2)C[C@H](C)C(=O)OC)cs1)C(C)C`, 3.72% (active); in that of `O=C(N/N=C\c1ccc(N(CCCl)CCCl)cc1)c1cccc([N+](=O)[O-])c1`, 64.2%.
Still for that read-out and setting: in the case of `CCn1c2ccccc2c2cc(C(=O)c3ccc(C)c4ccccc34)ccc21` it was 30.1%; in that of `COc1ccc([As]=[As]c2ccc(OC)c(NCS(=O)(=O)O)c2)cc1NCS(=O)(=O)O` (stereo not given), 6.44% (active).
For the compound `NC1CC2CCCCC2CC1(O)c1ccccc1` (stereo not given), the growth is 102%.
For the compound `N/C(=N/N=C/c1ccncc1)N[N+](=O)[O-]`, the growth was 106%.
Same read-out and setting: then `O=C1CCC2(O)[C@@H]3Cc4ccc(O)c5c4[C@]2(CCN3Cc2ccoc2)C1O5` (stereo not given in full), with 105%; and `CCOP(=O)(Nc1ccc2c(c1)/C(=N/NC(N)=S)c1ccccc1-2)OCC`, with 82%.
The same measure, in the same setting: then `O=C(N/N=C\c1ccc(N(CCCl)CCCl)cc1Cl)c1cccnc1`, with 119%; and `COc1cc(C=Nc2cccc(C(=O)O)c2)ccc1N(CCCl)CCCl`, with 92.8%; and `C/C(CC(C)(C)N1CC1)=N\NC(=O)Nc1cccc2ccccc12`, with 79.8%.
On the same count and under the same terms, in the case of `CCCCNC(c1ccc(Cl)cc1)C(O)c1ccc(Cl)cc1` (stereo not given) it was 64.2%; in that of `CC1(C)[C@H](O)[C@H](F)C[C@@]2(C)Oc3ccc(C(=O)Nc4ccc5c(c4)NC(=O)C54CCN(CCCCC#N)CC4)cc3C[C@H]12`, -13.3% (active).
As for `COC(=O)[C@@H](C)C[C@H](Cc1ccccc1)NC(=O)c1csc([C@@H](C[C@H](C(C)C)N(C)C(=O)[C@@H](NC(=O)[C@H]2CCCCN2C)C(C)C)OC(C)=O)n1`, the growth was -2.62% (active).
Still for that read-out and setting: then `CC[C@H](C)[C@H](NC(=O)[C@H]1CCCCN1C)C(=O)N(C)[C@H](CCc1nc(C(=O)N[C@@H](Cc2ccccc2)C[C@H](C)C(=O)OC)cs1)C(C)C`, with 39.2%; and `COC(=O)[C@@H](C)C[C@H](Cc1ccccc1)NC(=O)c1csc([C@@H](C[C@H](C(C)C)N(C)C(=O)[C@@H](NC(=O)[C@H]2CCCCN2C)C(C(F)(F)F)C(F)(F)F)OC(C)=O)n1`, with 17.6%.
On the same count and under the same terms, then `[Cl][Hg][n]1c(-c2ccco2)nc2ccccc21`, with 93.9%; and `Cc1cc(N(CCCl)CCCl)ccc1C=Nc1ccccc1-c1ccccc1`, with 104%.
Same read-out and setting: in the case of `COC(=O)[C@@H](C)C[C@H](Cc1ccccc1)NC(=O)c1csc([C@@H](C[C@H](C(C)C)N(C)C(=O)[C@@H](NC(=O)C23CC(NC(C)=O)(C2)C3)C2CC2)OC(C)=O)n1` it was 7.48% (active).
Regarding `CN(C)CCCOc1ccc2c(c1)c(C(=O)C(=O)NCCO)cn2Cc1ccccc1`, the growth was 99.6%.
As for `O=C(CC1(O)C(=O)Nc2ccc(Cl)cc21)c1ccc(C(=O)NCC2CCC3(CC2)OOC2(CCCCC2)OO3)cc1` (stereo not given), the growth is 16.1%.
